Data on five compounds can be found in PubChem BioAssay (NCATS).

A short description of assay [1]: AP1 Signaling Pathway (AID 357).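 Note: ME-180 reporter cells stimulated with EGF at its EC50 level; % is set by controls: 0 for no effect and ±100 for the full control effect.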 As to conditions: ME-180 AP-1-bla reporter, EGF-induced, beta-lactamase ratio, 5 h; at 17.2 µM (top of the series) unless noted. In a few lines:
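AP-1-bla ME-180 cells, Opti-MEM + 0.5% dialyzed FBS, plated overnight 37 °C. Cpd titration + EC50 EGF, 5 h 37 °C. CCF4 2.5 h RT; ex 405, em 460/530 ratio → %activity, AC50.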

A short description of assay [2]: NFAT Signaling Pathway (AID 444).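 Note: carbachol stimulus at about its EC50 of 1 µM final; % is set by controls: 0 for no effect and ±100 for the full control effect.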 Particulars: Jurkat NFAT-bla M1, carbachol, beta-lactamase ratio, 5 h; at 17.2 µM (top of the series) unless noted. In a few lines: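 Read-out: CCF4 FRET ratio (460 nm/530 nm) after 1 h RT dye loading, used for %activity and AC50 from titration series. Cells: Jurkat NFAT-β-lactamase/M1 line, treated with compound plus 1 uM carbachol for 5 h, 37 °C.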

The nature of assay [3]: Stat Signaling Pathway (AID 446).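 Note: ME-180 cervical cancer cells given 40 pM IL-6 alongside compound; SIE-controlled beta-lactamase reporter measured as 460/530 nm FRET emission ratio; % is set by controls: 0 for no effect and ±100 for the full control effect.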 Particulars: ME-180 (cervical carcinoma) SIE beta-lactamase reporter, IL-6 stimulated, 5 h; at 17.2 µM (top of the series) unless noted. The gist of the method:
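ME-180 SIE-bla cells; overnight plating; cpd + IL-6 40 pM, 5 h, 37 C; LiveBLAzer 2.5 h RT; 460/530 nm emission ratio. Normalized to 300 pM IL-6 and 125 nM JAK inhibitor controls.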

In assay [4] the target is Glucocorticoid receptor (Homo sapiens) (UniProt P04150). Nature of the assay: GR-GFP Redistribution (AID 450;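 active = compounds whose dose series gives a full or clear partial fitted curve of increased nuclear translocation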; note: potency is the fitted concentration of half-maximal effect).
For assay [5] the target is unchanged. Nature of the assay: GR-EFC Redistribution (AID 451; calls by dose curve; note: potency is the fitted concentration of half-maximal effect). Particulars: CHO-K1 GR-EFC translocation, beta-gal luminescence, 2 h. The gist of the method:
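Translocation of GR-ED fusion to nuclear EA restores b-gal, read by luminescence after 1 h room-temperature detection. Engineered CHO-K1 biosensor cells, 1,000/well, exposed 2 h at 37 C to titrations up to 46 uM final.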

For assay [6], the target named is Mitogen-activated protein kinase 10 (Mus musculus) (UniProt Q61831). Description: JNK3 AlphaScreen Assay (AID 530).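 Note: kinase came from lysate of stimulated human HepG2 cells; signal reports phosphorylation of biotinylated GST-cJun 1-79 at Ser73 with 10 µM ATP; % is set by controls: 0 for no effect and ±100 for the full control effect.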 The gist of the method: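 Room-temperature AlphaScreen kinase assay; pre-activated HepG2 lysate as JNK3 source, biotin-GST-cJun(1-79) substrate, 10 uM ATP, compound 15 min preincubation.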
(Alpha assays give light when donor and acceptor beads are brought close together.)

In assay [7] the target is 3',5'-cyclic-AMP phosphodiesterase 4B (Homo sapiens) (UniProt Q07343). Nature of the assay: qHTS Assay for Inhibitors of PDE-IV (AID 607; active = well fitted activation curve with a large enough effect in the main read-out, with a control signal flat, not every such curve was filed as active; note: % of control where 0% means no effect). In a few lines:
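ACTOne HEK293 cells carry a modified cAMP-gated CNG channel and express endogenous PDE4; plated 1000 cells/well, compounds up to 22.9 uM final. Membrane-potential dye fluorescence (ex 535/em 590) was read; parental cells received 10 uM forskolin + 100 uM RO 20-1724.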
A general note: In qHTS, concentration-response curves come from the screen itself.

Assay [8] addresses Guanine nucleotide-binding protein G(i) subunit alpha-1 (Homo sapiens) (UniProt P63096). Nature of the assay: qHTS Assay for Inhibitors of RGS12 GoLoco Motif Activity (Green Fluorophore) (AID 879; active = well fitted curve in the direction sought with a large enough effect; an effect the other way counts as inactive or inconclusive;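 note: 0% = labeled peptide with Gαi1 and full inhibition = labeled peptide alone without protein; negative values mean loss of peptide binding seen as reduced polarization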). The gist of the method:
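Fluorescence polarization assay: 50 nM Gαi1 with 10 nM FITC-labeled RGS12 GoLoco peptide in 10 mM Tris pH 7.5, 150 mM NaCl, 0.1 mM GDP, 0.05% NP40, 10 min at room temperature with compound.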

Assay [9] is described as follows: qHTS Assay for Identification of Small Molecule Agonists for Thrombopoietin (TPO) Signaling Pathway (AID 917; active = well fitted curve in the direction sought with a large enough effect; an effect the other way counts as inactive or inconclusive; note: % is set by controls: 0 for no effect and ±100 for the full control effect). In a few lines:
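Luminescence from a Glycoprotein IIb promoter–driven luciferase reporter served as read-out in murine Ba/F3 cells carrying the human TPO receptor. Cells, deprived of IL-3 overnight, received compounds with 26 pM TPO and were incubated 24 hrs at 37 C.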

For assay [10], the target named is Muscarinic acetylcholine receptor M1 (Rattus norvegicus) (UniProt P08482). Nature of the assay: qHTS Assay for Antagonists of Acetylcholine Muscarinic M1 Receptor: Measurement of IP-One Response (AID 944; active = well fitted curve in the direction sought with a large enough effect; an effect the other way counts as inactive or inconclusive; note: nearly all actives have a fitted effect of over 75% in size). The gist of the method: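 Steps: plate transfected CHO-M1 cells overnight; add test compound, 10 min; add carbachol (200 nM, EC80) in stimulation buffer with LiCl; incubate 30 min; add labelled IP1 tracer and anti-IP1 antibody in lysis buffer; read HTRF after 10 min.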

In assay [11] the target is Pyruvate kinase (Leishmania mexicana) (UniProt Q27686). Nature of the assay: qHTS Validation Assay for Inhibitors of Leishmania Mexicana Pyruvate Kinase (AID 945; active = well fitted curve in the direction sought with a large enough effect; an effect the other way counts as inactive or inconclusive;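 note: 0% = DMSO only neutral control wells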). In a few lines: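 Purified LmPYK (E451W mutant, 0.2 nM) was incubated 1 h at room temperature with 0.5 mM PEP and 0.1 mM ADP in 50 mM imidazole pH 7.2, 50 mM KCl, 7 mM MgCl2; ATP formed was read by PKLight luminescence, normalized to DMSO wells.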

For assay [12], the target named is Pyruvate kinase PKM (Homo sapiens) (UniProt P14618). Description: qHTS Assay for Activators of Human Muscle Pyruvate Kinase (AID 954; active = well fitted curve in the direction sought with a large enough effect, not every such curve was filed as active;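 note: 0% = uninhibited enzyme and -100% = no enzyme or full thiadiazolimine inhibition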). The gist of the method:
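Luminescence from a luciferase ATP-detection/stop reagent reported PKM2 activity. Reactions contained 0.1 nM purified human enzyme, 0.5 mM PEP, 0.1 mM ADP and 7 mM MgCl2 at pH 7.2, run 1 h at RT.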

Assay [13] deals with Alpha-galactosidase A (Homo sapiens) (UniProt P06280). Description: Counterscreen for Glucocerebrosidase Inhibitors: qHTS Assay for Human alpha-Galactosidase at pH 4.5 (AID 992; active = well fitted curve in the direction sought with a large enough effect; an effect the other way counts as inactive or inconclusive; note: 0% is about no effect). The gist of the method:
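Enzyme at 2 nM final was combined with compound (0.7 nM to 77 uM) and 80 uM 4-methylumbelliferyl alpha-D-galactopyranoside in 50 mM citric acid, 0.005% Tween-20, pH 4.5. After 20 min at room temperature, fluorescence was read (Ex 365/Em 440 nm); AC50 came from Hill fits.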
A general note: Counterscreens check selectivity or assay interference.

Assay [14] concerns the target alpha-glucosidase (Oryza sativa, rice) (UniProt Q653V4). Nature of the assay: Counterscreen for Glucocerebrosidase Inhibitors: qHTS Assay for Rice alpha-Glucosidase at pH 5.0 (AID 997; active = well fitted curve in the direction sought with a large enough effect; an effect the other way counts as inactive or inconclusive;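 note: 0% = full activity with enzyme and -100% = basal without enzyme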). The gist of the method:
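Rice alpha-glucosidase (4 nM final) with 400 uM 4-methylumbelliferyl-alpha-D-glucopyranoside in citrate buffer pH 5.0, 20 min at room temperature, stopped at pH 10; fluorescence 365/440 nm, compounds 0.7 nM–77 uM, AC50 from Hill fits.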

Assay [15] in a line: qHTS Assay for Identification of Small Molecule Antagonists for NFkB Signaling Pathway (AID 895; active = well fitted inhibition curve with a large enough effect in the signal ratio, with a control signal flat, not every such curve was filed as active; the % refers to the signal ratio; note: potency is the fitted concentration of half-maximal effect). In a few lines:
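Beta-lactamase reporter read-out (460 and 530 nm emission ratio, 405 nm excitation, 2 hrs substrate loading RT) after 5 hr stimulation with 10 pM TNF alpha in compound-treated NFkB-bla ME-180 cells in low-serum medium.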

In assay [16] the target is Muscarinic acetylcholine receptor M1 (Rattus norvegicus) (UniProt P08482). Nature of the assay: qHTS Assay for Antagonists of Acetylcholine Muscarinic M1 Receptor: Kinetic Measurement of Intracellular Calcium Response (AID 943; active = well fitted curve in the direction sought with a large enough effect; an effect the other way counts as inactive or inconclusive;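 note: Fluo-4 calcium signal as peak divided by basal fluorescence over 4 min; nearly all actives have a fitted effect of over 75% in size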). The gist of the method:
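Intracellular calcium flux, recorded with Fluo-4 in a kinetic plate reader, served as signal; the response to carbachol at EC80 (100 nM final) was taken as maximal over minimal fluorescence after a 10 min compound pre-incubation in rat M1-CHO cells.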

Assay [17] concerns the target Cytochrome P450 3A4 (Homo sapiens) (UniProt P08684). Description: qHTS Assay for Activators of Cytochrome P450 3A4 (AID 885; active = well fitted curve in the direction sought with a large enough effect; an effect the other way counts as inactive or inconclusive; note: nearly all actives have a fitted effect of over 65% in size). In a few lines: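 20nM CYP3A4 + 25uM Luciferin-PPXE (=KM), 200mM KPO4; cpd 10 min RT; NADPH regen, 60 min RT; stop w/ detection buffer, 20 min; luminescence. Normalized to 57 uM ketoconazole.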

SMILES strings stand for the structures. A number with no mark means an inactive call. Results filed as inconclusive are left out. Calls of active or inactive are those of the source. Unless noted, calls come from the whole dose curve; as a rule, active = well fitted curve in either direction with a large enough effect (not every such curve was filed as active); inconclusive = small, poorly fitted or top-dose-only effect, or another doubt; inactive = flat fitted curve, though single readings scatter.

Alpha-galactosidase A (Homo sapiens), sequence (P06280 whole entry, looked up): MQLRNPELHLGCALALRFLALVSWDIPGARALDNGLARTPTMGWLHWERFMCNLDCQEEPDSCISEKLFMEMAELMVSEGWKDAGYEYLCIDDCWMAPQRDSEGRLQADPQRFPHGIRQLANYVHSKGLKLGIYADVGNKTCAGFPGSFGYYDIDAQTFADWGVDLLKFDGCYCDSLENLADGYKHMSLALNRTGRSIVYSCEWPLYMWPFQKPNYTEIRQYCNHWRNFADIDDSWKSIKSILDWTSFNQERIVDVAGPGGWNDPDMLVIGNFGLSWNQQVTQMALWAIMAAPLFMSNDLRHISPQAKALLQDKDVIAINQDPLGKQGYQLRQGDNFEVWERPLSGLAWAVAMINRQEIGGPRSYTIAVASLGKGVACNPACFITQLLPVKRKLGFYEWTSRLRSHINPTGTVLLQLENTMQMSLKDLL
Pyruvate kinase PKM (Homo sapiens), sequence (P14618 whole entry, looked up): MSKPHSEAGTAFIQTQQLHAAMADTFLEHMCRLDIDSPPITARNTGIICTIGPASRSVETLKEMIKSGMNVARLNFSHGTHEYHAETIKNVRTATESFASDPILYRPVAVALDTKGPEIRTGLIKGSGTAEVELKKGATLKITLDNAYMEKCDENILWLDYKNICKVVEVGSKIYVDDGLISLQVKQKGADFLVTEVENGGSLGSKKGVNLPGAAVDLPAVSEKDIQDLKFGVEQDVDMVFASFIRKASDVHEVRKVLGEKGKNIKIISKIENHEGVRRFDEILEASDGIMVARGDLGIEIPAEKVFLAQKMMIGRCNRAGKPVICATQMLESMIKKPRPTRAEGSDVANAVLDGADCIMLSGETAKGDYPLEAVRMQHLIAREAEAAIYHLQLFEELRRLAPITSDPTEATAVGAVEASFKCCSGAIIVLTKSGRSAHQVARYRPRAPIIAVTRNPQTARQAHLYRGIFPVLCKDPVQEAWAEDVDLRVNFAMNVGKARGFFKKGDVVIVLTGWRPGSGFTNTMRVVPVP
3',5'-cyclic-AMP phosphodiesterase 4B (Homo sapiens), sequence (Q07343 whole entry, looked up): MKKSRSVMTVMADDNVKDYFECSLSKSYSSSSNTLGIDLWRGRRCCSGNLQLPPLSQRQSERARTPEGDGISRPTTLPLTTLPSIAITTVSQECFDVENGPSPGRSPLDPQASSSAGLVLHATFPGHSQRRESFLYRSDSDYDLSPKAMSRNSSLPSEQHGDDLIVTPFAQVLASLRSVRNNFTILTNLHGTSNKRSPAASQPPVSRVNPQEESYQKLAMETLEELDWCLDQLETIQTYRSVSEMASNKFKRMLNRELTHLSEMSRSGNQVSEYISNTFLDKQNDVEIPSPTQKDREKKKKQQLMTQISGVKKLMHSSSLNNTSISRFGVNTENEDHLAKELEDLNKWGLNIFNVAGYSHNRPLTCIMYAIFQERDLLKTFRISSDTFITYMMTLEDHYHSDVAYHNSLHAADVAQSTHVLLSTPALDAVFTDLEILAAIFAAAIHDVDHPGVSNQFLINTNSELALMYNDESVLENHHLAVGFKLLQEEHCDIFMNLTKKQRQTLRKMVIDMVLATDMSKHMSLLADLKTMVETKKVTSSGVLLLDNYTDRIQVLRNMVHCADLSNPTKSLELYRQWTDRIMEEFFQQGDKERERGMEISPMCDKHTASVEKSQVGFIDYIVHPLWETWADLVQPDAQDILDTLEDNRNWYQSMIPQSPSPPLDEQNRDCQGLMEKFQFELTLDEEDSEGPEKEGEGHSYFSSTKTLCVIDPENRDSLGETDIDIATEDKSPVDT
Pyruvate kinase (Leishmania mexicana), sequence (Q27686 2-499 E452W): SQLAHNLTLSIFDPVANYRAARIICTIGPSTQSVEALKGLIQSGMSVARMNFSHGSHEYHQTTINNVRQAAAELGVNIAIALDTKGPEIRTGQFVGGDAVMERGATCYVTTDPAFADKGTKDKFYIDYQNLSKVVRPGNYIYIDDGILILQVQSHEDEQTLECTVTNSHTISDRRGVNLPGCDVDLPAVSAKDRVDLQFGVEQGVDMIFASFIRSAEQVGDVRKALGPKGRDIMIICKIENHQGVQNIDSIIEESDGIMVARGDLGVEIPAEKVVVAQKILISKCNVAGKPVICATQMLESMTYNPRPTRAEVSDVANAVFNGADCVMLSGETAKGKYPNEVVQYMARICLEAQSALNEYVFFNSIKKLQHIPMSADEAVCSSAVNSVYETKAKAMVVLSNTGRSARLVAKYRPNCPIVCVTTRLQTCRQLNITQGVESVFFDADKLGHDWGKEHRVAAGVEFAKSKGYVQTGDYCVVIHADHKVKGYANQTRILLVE
Glucocorticoid receptor (Homo sapiens), sequence (P04150 whole entry, looked up): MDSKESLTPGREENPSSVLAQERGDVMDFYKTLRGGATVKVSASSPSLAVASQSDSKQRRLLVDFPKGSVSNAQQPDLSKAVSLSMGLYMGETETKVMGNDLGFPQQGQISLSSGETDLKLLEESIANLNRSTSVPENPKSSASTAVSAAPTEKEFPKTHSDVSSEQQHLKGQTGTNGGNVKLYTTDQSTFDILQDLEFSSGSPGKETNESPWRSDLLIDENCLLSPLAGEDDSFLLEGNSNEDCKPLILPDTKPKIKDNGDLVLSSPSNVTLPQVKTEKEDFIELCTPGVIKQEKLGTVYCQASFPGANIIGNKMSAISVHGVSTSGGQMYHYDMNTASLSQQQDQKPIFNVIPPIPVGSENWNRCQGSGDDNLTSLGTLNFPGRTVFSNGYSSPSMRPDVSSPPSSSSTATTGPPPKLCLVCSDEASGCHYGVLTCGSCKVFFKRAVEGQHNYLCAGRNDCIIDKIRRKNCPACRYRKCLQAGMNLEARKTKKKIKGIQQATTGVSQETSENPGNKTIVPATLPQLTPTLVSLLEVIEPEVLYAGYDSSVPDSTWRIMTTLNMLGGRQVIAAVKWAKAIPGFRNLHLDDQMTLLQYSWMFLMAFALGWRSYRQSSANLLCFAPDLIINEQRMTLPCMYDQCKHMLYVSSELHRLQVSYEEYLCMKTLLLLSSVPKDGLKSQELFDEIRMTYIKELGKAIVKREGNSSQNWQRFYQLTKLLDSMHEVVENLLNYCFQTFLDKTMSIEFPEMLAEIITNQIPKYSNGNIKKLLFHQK
Guanine nucleotide-binding protein G(i) subunit alpha-1 (Homo sapiens), sequence (P63096 whole entry, looked up): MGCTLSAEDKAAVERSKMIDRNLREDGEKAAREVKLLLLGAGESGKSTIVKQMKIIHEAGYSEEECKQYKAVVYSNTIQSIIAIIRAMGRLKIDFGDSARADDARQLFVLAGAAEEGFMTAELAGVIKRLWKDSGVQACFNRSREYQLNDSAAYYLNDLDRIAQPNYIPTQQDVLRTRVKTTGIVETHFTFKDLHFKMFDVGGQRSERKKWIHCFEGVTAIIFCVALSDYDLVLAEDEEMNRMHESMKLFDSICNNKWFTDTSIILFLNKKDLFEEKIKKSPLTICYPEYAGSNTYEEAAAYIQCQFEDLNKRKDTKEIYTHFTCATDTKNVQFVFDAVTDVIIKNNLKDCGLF
Muscarinic acetylcholine receptor M1 (Rattus norvegicus), sequence (P08482 whole entry, looked up): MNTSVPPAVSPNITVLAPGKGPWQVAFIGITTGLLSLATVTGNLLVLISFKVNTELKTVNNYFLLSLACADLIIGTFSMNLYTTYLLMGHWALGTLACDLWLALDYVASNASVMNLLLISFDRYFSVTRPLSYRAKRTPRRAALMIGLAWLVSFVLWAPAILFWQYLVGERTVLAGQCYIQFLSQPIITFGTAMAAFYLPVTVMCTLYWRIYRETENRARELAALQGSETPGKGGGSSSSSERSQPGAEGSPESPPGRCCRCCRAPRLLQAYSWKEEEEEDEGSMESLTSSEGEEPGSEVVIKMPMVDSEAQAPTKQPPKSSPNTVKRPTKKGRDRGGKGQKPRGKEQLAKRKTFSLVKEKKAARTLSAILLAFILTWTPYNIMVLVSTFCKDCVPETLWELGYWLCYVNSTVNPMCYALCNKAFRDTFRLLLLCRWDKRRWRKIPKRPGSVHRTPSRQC
Cytochrome P450 3A4 (Homo sapiens), sequence (P08684 whole entry, looked up): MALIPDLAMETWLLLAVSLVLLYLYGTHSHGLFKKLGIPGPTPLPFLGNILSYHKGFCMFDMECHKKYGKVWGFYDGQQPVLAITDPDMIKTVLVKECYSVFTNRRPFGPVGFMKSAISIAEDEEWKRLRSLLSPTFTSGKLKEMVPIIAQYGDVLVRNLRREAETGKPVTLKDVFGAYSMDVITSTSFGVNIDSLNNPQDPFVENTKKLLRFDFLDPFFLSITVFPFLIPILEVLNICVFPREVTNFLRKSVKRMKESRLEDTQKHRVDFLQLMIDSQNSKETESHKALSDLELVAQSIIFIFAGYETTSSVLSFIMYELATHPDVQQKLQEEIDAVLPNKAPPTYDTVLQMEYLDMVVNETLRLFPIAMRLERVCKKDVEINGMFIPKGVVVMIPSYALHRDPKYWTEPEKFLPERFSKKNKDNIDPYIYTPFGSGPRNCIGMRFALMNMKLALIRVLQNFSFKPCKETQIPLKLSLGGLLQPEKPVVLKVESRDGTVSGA

On to `O=C(O)c1cc(Cl)cc(Cc2cc(Cl)cc(C(=O)O)c2O)c1O`, for which the values for the activity change, negative = inhibition in assay [1], in assay [2] and in assay [6] were 10.2% [at 7.69 µM], 10.6% [at 7.69 µM] and 4.28% [at 11.4 µM], respectively. Also, in [3], the activity, negative = inhibition was -2.39% [at 7.69 µM]. Also, the Potency in assay [4] was > 46 µM; in [5], > 9.22 µM. Besides, the Potency entry in assay [7] is “inactive”.
`O=C(O)c1cc2cccc(S(=O)(=O)N3CCOCC3)c2cc1O`: the activity change, negative = inhibition was 7.94% in assay [1] and 0.851% in assay [2]. The activity, negative = inhibition in assay [3] is 6.34%. For the same compound, the Potency in assay [4] is > 20.6 µM.
With `CC(=O)O[C@@H]1C[C@]2(C)[C@H](C[C@@H](O)[C@H]3[C@@]4(C)CC[C@@H](O)[C@@H](C)[C@@H]4CC[C@@]32C)/C1=C(\CCC=C(C)C)C(=O)O`, the activity change, negative = inhibition in assay [1] is -14.6% [at 38 µM]; in assay [2] it was -0.766% [at 38 µM]. Further, the activity, negative = inhibition in assay [3] is 11.2% [at 38 µM]. Moreover, the Potency in [4] and in assay [5] was > 46 µM in each case. The Potency result in assay [6], in assay [7], in assay [9], in [10] and in assay [11] was “inactive” throughout. Besides, the outcome in assay [8], in [12], in [13] and in [14] was inactive.
Regarding `CCCCC[C@H](O)CCCC(=O)O`, the figures for the activity change, negative = inhibition in [1] and in assay [2] were -0.599% [at 38 µM] and -3.23% [at 38 µM], respectively. Also, in [3], the activity, negative = inhibition was -28.6% [at 38 µM]. The Potency in assay [4] was > 46 µM; in assay [5], > 46 µM; in assay [15], 5.01 µM (active). Also, the Potency result in assay [6], in assay [7], in assay [9], in [16], in [10] and in assay [11] was “inactive” throughout. Further, the compound was called inactive in assay [8], in assay [12], in assay [13] and in [14].
`O=C1c2c(O)cc(O)cc2O[C@@H](c2ccc(O)c(O)c2)[C@H]1O`: the values for the activity change, negative = inhibition in assay [1] and in [2] were -14.3% [at 38 µM] and 13.3% [at 38 µM], respectively. In assay [3], the activity, negative = inhibition is -8.15% [at 38 µM]. The Potency is > 46 µM in assay [4], > 46 µM in assay [5] and 1.58 µM (active) in assay [15]. The Potency entry in assay [6], in assay [7], in [17], in assay [9] and in assay [11] was “inactive” each time. Also, the result in [8], in [12], in assay [13] and in assay [14] was inactive.
